Data reported in ChEMBL document CHEMBL1961873, “Compounds: GSK PKIS; Assays: Nanosyn kinase panel” (2012).

Tests used:
[1] = target: T1, Inhibitor of nuclear factor kappa-B kinase subunit epsilon (Homo sapiens) (UniProt Q14164); conditions: at 1 µM;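 note: reported values are averaged percent inhibition figures against human IKKε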
T1 sequence (whole entry): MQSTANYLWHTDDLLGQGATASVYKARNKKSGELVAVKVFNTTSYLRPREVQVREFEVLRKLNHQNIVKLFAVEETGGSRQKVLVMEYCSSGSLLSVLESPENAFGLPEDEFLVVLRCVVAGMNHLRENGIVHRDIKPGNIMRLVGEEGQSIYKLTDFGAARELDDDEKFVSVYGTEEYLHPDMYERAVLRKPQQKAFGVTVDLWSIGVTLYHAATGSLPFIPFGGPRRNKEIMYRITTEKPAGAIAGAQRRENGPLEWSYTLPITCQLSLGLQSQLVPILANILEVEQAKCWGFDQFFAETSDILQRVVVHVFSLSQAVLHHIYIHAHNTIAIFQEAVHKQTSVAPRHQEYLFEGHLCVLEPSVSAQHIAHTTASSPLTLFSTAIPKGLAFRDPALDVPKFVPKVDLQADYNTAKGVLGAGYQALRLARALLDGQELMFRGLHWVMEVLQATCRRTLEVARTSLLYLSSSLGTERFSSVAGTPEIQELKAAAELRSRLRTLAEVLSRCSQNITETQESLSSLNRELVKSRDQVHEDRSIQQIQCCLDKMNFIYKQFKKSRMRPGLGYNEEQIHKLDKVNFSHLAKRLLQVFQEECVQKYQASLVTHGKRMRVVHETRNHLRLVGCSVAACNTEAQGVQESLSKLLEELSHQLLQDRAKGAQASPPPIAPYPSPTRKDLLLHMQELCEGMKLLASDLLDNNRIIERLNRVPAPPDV

[2] = target: T2, Serine/threonine-protein kinase Nek1 (Homo sapiens) (UniProt Q96PY6); conditions: at 0.1 µM
T2 sequence (whole entry): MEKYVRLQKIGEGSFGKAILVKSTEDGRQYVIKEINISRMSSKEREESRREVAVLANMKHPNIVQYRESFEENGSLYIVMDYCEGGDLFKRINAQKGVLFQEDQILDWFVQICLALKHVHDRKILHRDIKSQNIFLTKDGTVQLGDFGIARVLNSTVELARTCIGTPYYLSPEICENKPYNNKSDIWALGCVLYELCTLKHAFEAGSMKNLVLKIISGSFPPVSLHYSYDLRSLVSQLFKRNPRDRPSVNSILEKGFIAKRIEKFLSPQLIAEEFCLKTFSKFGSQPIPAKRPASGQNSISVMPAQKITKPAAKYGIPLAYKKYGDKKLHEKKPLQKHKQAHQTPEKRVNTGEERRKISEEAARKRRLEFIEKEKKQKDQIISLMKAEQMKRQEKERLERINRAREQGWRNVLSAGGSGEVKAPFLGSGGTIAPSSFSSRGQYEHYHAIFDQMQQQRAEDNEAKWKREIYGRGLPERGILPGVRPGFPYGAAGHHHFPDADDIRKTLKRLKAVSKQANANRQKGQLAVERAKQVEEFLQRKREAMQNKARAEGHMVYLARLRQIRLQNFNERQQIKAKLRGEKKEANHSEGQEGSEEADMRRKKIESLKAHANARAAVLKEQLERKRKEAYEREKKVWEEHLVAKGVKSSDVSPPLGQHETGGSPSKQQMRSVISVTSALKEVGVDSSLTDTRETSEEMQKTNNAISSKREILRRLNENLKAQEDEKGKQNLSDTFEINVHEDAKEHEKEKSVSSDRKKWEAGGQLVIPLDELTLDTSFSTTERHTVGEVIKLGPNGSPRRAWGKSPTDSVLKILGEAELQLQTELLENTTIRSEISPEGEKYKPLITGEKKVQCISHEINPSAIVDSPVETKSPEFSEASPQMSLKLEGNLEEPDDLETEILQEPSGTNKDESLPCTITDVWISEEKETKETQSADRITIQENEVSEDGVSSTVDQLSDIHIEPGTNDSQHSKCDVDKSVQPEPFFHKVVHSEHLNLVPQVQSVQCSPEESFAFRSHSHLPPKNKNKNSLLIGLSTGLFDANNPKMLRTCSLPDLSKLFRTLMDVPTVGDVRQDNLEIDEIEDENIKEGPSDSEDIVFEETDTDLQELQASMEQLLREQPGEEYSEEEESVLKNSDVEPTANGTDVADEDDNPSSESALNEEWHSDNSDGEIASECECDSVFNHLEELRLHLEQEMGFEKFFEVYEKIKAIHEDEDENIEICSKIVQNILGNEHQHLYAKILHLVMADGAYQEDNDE

[3] = target: T2, Serine/threonine-protein kinase Nek1 (Homo sapiens); conditions: at 1 µM
[4] = target: T3, Serine/threonine-protein kinase Nek2 (Homo sapiens) (UniProt P51955); conditions: at 0.1 µM
T3 sequence (whole entry): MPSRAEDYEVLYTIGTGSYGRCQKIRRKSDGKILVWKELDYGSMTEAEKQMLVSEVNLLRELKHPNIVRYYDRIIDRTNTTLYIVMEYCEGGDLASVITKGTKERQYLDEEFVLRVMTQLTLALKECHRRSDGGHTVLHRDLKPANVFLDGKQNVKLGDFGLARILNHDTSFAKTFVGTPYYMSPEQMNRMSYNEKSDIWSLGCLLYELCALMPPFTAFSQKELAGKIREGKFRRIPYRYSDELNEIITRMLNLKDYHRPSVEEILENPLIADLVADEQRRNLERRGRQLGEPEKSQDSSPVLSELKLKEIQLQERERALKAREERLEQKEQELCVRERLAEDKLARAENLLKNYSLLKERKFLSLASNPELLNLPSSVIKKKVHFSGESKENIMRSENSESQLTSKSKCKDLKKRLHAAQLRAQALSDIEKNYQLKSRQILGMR

[5] = target: T3, Serine/threonine-protein kinase Nek2 (Homo sapiens); conditions: at 1 µM
[6] = target: Serine/threonine-protein kinase Nek6 (Homo sapiens) (UniProt Q9HC98); conditions: at 0.1 µM
Serine/threonine-protein kinase Nek6 (Homo sapiens), sequence (Q9HC98 whole entry): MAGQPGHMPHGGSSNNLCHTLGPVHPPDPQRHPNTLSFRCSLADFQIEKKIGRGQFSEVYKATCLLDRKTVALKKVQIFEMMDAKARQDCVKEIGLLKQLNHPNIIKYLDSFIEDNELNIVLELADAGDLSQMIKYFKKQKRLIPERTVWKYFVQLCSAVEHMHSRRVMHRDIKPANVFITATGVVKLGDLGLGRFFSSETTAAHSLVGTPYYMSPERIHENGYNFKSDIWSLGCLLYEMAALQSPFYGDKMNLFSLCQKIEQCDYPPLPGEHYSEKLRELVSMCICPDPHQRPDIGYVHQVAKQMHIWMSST

[7] = target: Serine/threonine-protein kinase Nek6 (Homo sapiens) (UniProt Q9HC98); conditions: at 1 µM
[8] = target: Serine/threonine-protein kinase Nek7 (Homo sapiens) (UniProt Q8TDX7); conditions: at 0.1 µM
Serine/threonine-protein kinase Nek7 (Homo sapiens), sequence (Q8TDX7 whole entry, looked up): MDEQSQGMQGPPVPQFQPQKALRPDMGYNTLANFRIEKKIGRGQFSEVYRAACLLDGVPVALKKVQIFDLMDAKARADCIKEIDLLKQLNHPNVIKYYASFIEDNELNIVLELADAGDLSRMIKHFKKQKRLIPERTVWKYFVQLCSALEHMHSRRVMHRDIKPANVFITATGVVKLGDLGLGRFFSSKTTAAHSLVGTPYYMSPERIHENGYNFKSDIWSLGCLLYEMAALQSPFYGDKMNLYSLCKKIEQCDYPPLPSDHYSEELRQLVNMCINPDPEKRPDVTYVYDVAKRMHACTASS

[9] = target: Serine/threonine-protein kinase Nek7 (Homo sapiens) (UniProt Q8TDX7); conditions: at 1 µM
[10] = target: T4, Serine/threonine-protein kinase Nek9 (Homo sapiens) (UniProt Q8TD19); conditions: at 0.1 µM
T4 sequence (whole entry): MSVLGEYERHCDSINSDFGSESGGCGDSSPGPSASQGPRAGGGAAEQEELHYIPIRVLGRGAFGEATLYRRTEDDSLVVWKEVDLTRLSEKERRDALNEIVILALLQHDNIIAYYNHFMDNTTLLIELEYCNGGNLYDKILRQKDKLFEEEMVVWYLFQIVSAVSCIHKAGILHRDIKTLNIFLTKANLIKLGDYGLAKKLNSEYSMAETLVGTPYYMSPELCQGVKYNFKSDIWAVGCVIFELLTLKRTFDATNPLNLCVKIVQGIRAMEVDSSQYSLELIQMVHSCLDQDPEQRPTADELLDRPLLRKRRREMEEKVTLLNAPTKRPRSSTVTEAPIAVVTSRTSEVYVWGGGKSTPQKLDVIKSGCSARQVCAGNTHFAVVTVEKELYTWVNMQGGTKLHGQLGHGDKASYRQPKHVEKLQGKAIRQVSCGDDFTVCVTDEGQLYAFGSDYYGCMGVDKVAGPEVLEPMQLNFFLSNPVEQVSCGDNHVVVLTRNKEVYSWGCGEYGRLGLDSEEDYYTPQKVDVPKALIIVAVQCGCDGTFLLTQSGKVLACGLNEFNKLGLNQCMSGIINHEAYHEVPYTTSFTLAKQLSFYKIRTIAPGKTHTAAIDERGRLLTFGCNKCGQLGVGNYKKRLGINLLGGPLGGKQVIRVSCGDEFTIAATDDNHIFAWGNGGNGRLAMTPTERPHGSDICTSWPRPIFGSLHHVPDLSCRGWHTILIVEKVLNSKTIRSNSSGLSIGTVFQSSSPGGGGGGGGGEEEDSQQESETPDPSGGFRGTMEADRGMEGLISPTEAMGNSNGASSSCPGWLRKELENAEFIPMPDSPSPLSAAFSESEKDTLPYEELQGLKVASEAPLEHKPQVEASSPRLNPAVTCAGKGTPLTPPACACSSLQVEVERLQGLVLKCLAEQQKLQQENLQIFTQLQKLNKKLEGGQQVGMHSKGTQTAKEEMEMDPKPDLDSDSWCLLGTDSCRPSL

[11] = target: T4, Serine/threonine-protein kinase Nek9 (Homo sapiens); conditions: at 1 µM
[12] = target: Serine/threonine-protein kinase PLK1 (Homo sapiens) (UniProt P53350); conditions: at 0.1 µM
Serine/threonine-protein kinase PLK1 (Homo sapiens), sequence (P53350 whole entry): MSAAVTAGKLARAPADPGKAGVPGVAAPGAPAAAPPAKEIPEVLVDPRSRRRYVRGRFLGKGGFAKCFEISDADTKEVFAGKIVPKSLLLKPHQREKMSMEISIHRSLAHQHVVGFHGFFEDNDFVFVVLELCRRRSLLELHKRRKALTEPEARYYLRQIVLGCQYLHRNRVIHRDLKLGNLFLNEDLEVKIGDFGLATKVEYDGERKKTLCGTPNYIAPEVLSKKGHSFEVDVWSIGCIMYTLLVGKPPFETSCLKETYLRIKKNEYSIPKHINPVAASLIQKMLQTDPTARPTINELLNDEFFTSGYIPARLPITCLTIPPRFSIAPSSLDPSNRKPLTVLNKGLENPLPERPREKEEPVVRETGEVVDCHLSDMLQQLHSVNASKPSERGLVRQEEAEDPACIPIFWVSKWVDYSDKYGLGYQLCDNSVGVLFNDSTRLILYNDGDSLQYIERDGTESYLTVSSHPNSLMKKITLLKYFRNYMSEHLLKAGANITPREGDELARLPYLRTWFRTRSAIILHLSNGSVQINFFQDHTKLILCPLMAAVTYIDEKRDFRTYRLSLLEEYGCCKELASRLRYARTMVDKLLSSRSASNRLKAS

[13] = target: Serine/threonine-protein kinase PLK1 (Homo sapiens) (UniProt P53350); conditions: at 1 µM
[14] = target: T5, Dual specificity protein kinase TTK (Homo sapiens) (UniProt P33981); conditions: at 0.1 µM
T5 sequence (whole entry): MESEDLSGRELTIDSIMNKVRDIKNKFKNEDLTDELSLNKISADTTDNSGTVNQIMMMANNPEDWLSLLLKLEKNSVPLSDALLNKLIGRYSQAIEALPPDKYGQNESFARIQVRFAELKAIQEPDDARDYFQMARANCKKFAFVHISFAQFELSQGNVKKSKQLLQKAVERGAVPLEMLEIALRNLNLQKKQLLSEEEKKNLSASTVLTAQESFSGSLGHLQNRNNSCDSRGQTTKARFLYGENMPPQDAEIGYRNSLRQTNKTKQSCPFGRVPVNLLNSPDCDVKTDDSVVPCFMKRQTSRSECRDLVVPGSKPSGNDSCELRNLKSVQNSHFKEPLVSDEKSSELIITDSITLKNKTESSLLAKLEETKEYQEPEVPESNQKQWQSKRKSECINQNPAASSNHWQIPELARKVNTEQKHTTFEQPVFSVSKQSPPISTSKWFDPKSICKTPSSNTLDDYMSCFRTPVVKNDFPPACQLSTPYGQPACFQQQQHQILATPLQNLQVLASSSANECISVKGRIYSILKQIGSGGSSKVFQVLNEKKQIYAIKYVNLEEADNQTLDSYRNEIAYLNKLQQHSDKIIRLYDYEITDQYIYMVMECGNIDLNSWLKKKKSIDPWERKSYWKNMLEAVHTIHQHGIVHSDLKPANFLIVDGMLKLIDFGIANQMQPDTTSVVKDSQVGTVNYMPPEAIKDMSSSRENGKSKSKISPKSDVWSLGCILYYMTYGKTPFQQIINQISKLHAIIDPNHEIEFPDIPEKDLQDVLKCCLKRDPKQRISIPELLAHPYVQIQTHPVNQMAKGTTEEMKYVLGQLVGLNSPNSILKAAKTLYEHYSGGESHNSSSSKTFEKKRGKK

[15] = system: T6, Receptor-type tyrosine-protein kinase FLT3 (Homo sapiens), P36888 [D835Y]; conditions: at 1 µM
T6 sequence (whole entry): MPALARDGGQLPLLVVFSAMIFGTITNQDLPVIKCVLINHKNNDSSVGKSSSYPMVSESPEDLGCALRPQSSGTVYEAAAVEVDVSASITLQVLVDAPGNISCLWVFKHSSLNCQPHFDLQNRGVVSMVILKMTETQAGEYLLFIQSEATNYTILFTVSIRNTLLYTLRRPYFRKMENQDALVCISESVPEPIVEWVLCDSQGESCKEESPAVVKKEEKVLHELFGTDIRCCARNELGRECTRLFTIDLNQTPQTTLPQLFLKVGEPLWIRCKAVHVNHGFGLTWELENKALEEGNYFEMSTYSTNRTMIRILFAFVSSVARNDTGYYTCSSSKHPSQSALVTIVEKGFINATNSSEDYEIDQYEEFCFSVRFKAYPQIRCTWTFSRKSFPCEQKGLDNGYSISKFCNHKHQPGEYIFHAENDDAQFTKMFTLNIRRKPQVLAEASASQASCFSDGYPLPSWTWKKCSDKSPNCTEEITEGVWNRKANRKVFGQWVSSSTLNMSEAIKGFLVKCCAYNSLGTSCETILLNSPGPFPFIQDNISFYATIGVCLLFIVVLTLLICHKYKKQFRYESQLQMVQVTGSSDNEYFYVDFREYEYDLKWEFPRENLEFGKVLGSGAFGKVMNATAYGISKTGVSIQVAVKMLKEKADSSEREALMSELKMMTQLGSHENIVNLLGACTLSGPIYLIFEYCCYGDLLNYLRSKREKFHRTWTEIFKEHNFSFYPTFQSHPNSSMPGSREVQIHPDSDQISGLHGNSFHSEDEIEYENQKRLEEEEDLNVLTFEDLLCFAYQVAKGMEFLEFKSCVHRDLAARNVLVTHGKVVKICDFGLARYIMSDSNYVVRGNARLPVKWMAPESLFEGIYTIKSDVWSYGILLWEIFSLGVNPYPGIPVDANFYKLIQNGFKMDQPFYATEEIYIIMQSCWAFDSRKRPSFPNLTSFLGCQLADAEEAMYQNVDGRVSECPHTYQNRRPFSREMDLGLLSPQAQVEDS

[16] = target: Macrophage colony-stimulating factor 1 receptor (Homo sapiens) (UniProt P07333); conditions: at 0.1 µM
Macrophage colony-stimulating factor 1 receptor (Homo sapiens), sequence (P07333 whole entry): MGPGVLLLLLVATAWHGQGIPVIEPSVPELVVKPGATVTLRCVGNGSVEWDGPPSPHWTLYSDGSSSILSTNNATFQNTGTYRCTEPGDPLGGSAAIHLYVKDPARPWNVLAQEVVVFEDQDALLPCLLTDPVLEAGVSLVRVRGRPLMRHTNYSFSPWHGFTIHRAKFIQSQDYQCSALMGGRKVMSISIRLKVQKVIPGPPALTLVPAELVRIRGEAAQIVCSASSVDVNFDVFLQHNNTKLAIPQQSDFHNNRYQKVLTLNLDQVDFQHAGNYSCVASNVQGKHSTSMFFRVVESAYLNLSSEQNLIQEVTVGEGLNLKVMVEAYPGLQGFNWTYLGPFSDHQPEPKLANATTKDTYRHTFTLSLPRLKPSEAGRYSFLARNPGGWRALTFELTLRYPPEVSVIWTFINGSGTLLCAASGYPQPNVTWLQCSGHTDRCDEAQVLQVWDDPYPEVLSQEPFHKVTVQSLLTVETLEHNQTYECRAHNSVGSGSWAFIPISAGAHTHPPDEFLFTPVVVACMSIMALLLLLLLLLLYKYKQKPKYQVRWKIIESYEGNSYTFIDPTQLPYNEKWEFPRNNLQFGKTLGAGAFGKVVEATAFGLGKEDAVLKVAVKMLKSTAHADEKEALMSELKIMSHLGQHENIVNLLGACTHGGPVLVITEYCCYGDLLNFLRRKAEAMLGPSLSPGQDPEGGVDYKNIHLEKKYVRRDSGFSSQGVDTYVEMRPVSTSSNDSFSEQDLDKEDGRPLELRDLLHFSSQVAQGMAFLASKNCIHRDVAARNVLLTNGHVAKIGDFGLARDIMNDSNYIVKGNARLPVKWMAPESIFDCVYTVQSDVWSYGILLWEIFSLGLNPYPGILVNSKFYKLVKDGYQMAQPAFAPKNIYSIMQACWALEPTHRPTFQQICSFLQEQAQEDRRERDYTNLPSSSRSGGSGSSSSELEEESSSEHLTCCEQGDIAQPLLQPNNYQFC

[17] = target: Macrophage colony-stimulating factor 1 receptor (Homo sapiens) (UniProt P07333); conditions: at 1 µM
[18] = target: Tyrosine-protein kinase Fyn (Homo sapiens) (UniProt P06241); conditions: at 0.1 µM
Tyrosine-protein kinase Fyn (Homo sapiens), sequence (P06241 2-537 limits assumed): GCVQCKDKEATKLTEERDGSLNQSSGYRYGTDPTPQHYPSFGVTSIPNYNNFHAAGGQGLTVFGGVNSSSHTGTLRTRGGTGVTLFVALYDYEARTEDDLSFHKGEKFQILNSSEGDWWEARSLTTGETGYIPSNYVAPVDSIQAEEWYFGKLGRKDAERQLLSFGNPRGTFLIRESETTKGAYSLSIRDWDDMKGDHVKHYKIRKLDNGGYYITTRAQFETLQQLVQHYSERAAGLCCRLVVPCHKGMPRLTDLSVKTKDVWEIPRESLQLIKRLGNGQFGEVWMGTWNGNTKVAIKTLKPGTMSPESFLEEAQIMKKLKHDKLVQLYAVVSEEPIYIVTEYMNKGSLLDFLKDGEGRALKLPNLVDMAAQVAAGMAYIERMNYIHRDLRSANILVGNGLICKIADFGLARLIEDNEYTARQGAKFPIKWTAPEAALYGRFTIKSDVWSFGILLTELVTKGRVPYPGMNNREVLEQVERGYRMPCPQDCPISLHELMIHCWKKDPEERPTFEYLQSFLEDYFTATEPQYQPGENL

[19] = target: Vascular endothelial growth factor receptor 3 (Homo sapiens) (UniProt P35916); conditions: at 0.1 µM
Vascular endothelial growth factor receptor 3 (Homo sapiens), sequence (P35916 whole entry): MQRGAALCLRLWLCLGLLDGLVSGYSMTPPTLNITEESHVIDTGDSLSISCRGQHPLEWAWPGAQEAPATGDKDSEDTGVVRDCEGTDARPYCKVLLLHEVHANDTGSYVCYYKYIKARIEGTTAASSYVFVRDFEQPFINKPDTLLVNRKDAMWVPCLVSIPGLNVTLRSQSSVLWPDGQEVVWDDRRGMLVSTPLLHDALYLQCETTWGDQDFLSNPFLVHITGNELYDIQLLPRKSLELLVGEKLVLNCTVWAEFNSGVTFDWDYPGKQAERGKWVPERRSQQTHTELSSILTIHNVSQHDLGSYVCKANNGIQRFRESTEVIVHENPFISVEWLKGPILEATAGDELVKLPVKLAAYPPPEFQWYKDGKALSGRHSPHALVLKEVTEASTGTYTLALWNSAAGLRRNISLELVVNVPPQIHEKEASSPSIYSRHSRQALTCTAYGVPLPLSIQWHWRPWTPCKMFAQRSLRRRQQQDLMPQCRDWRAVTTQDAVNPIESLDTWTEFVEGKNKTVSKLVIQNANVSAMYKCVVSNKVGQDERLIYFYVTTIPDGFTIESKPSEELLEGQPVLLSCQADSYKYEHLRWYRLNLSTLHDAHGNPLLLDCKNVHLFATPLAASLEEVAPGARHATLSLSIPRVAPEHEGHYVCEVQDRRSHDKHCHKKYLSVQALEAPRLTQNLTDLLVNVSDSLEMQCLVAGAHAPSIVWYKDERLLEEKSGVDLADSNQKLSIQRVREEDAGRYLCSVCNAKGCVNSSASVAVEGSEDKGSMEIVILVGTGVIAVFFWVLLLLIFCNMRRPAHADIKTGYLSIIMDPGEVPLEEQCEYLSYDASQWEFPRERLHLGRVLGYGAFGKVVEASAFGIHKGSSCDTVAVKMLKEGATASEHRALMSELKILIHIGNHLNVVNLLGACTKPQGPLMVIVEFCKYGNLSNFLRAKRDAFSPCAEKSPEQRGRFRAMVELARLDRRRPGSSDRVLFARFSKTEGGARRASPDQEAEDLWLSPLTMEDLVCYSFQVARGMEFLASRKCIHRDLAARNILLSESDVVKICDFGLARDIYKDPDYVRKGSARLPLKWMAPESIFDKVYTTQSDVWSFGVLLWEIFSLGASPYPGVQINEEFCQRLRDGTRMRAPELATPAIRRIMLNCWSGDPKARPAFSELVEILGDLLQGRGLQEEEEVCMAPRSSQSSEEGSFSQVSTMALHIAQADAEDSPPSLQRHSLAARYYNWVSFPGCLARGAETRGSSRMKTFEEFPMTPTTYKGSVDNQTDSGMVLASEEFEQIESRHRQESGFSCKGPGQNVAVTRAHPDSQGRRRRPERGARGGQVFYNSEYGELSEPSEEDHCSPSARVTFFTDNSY

[20] = target: Vascular endothelial growth factor receptor 3 (Homo sapiens) (UniProt P35916); conditions: at 1 µM

Compound	inhibition [1] [%]	inhibition [2] [%]	inhibition [3] [%]	inhibition [4] [%]	inhibition [5] [%]	inhibition [6] [%]	inhibition [7] [%]	inhibition [8] [%]	inhibition [9] [%]	inhibition [10] [%]	inhibition [11] [%]	inhibition [12] [%]	inhibition [13] [%]	inhibition [14] [%]	inhibition [15] [%]	inhibition [16] [%]	inhibition [17] [%]	inhibition [18] [%]	inhibition [19] [%]	inhibition [20] [%]
COc1cc(C)c(N(C)C(=O)CN(C)C)cc1Nc1nc(Nc2cccc(F)c2C(N)=O)c2cc[nH]c2n1	0.91	1.9	1.66	3.24	3.64	1.26	-1.46	3.13	2.22	5.24	3.64	2.25	2.83	4.16	2.97	-0.28	4.04	-3.95	–	–
COC(=O)Nc1nc2ccc(Sc3ccc(NC(=O)Nc4cc(C(F)(F)F)ccc4F)cc3)cc2[nH]1	-1.36	-0.58	1.18	0.6	-0.82	0.73	-0.98	-0.35	-3.05	-1.77	-0.45	-0.3	0.84	1.23	6.34	0.81	3.42	-1.41	14.8	21.7
